Experimental data as given in PubChem BioAssay AID1850 (Southern Research Specialized Biocontainment Screening …, 2009).
Screen size: about 310,000 compounds; about 1,000 (0.32%) were called active. The list is a sample of the results. Results with a measured potency or affinity are listed apart. Values without a mark were called inactive. The rule behind the calls is not given here.

Test: Inhibition of PhoP regulon, Salmonella typhi GFP reporter cells, confirmation, 4 h (AID 1850);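 note: 0% = induced wells with vehicle and 100% = uninduced wells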
Conditions: Salmonella Typhi PhoP-promoter GFP reporter, fluorescence, at 50 µM, stronger effect = higher value

Structure (SMILES)	inhibition
CCC(=O)N1CCc2cc(S(=O)(=O)NC(Cc3ccccc3)C(=O)O)ccc21 (stereo not drawn)	-1.37%
Cc1nc(C(=O)NCCCO)cc2c1[nH]c1ccccc12	-6.79%
Cc1ccc(S(=O)(=O)N(CC(=O)NCc2ccncc2)Cc2ccc(F)cc2)cc1	3.98%
COc1ccc2[nH]cc(/C=N/NS(=O)(=O)c3ccc(C)cc3)c2c1	15.2%
NC(=S)N/N=C/c1c[nH]c2ccc(OCc3ccccc3)cc12	-7.88%
CSc1cccc(NC(=O)CCCOc2ccc(Cl)cc2C)c1	-5.44%
CCCNCc1cc(Br)ccc1OCC(=O)NCCc1ccccc1	-3.03%
CCN(CC)CCNCc1cc(Br)ccc1OCC(=O)NCc1ccccc1	-28.2%
CCOc1ccccc1CNC(=O)Cn1ccc2cc(S(=O)(=O)N3CCCC3)ccc21	3.38%
Cc1c(C(=O)NC(Cc2ccccc2)c2nc3ccccc3[nH]2)cccc1[N+](=O)[O-] (stereo not drawn)	-6.76%
O=Nc1c(O)n(Cc2ccccc2)c2ccccc12	-9.56%
O=Nc1c(O)[nH]c2c(F)cccc12	-3.73%
CCOC(=O)CC(c1ccc(N)cc1)n1c(C)ccc1C (stereo not drawn)	-3.47%
COc1ccc(Cc2noc(CN3CCCC(C(=O)c4cccs4)C3)n2)cc1OC (stereo not drawn)	-18.4%
CCn1c(SCC(=O)NC2CCS(=O)(=O)C2)nnc1-c1ccccc1 (stereo not drawn)	3.32%
Cc1nnc(SCC(=O)NC2CCS(=O)(=O)C2)n1-c1ccccc1 (stereo not drawn)	6.38%
CN(C)c1nc(SCC(=O)Nc2ccccc2)nc(N2CCOCC2)n1	3.38%
O=C1CN(Cc2cc(=O)oc3cc4c(cc23)CCC4)CCN1	-4.78%
CC1(C)C(=O)Nc2ccccc2N1C(=O)COC(=O)/C=C/c1ccc(OC(F)F)cc1	-3.59%
COc1cccc(C(C(=O)NC2CCCCC2)N(C(=O)Cc2cccs2)c2ccc(-n3cnnn3)c(OC)c2)c1 (stereo not drawn)	-9.92%
N#C/C(=C\c1ccccc1)C(=O)NC1CC1	2.22%
CC1CC(NC(=O)/C(C#N)=C/c2ccc[nH]2)CC(C)(C)C1 (stereo not drawn)	5.38%
COc1ccc(-n2nc(C(=O)NCC(=O)N3CCN(c4ccccc4)CC3)c3ccccc3c2=O)c(OC)c1	3.7%
CC(C)CCNc1nc(N2CCCC2)c2c(c1C#N)CCN(C)C2	19.4%

Structure (SMILES)	inhibition
CCCCCNc1nc(NCCCO)c(C#N)c2c1CN(C)CC2	-3.01%
CC1(c2ccc(Cl)cc2Cl)NC(=O)N(CC(=O)Nc2ccc3[nH]c(=O)[nH]c3c2)C1=O (stereo not drawn)	-3.74%
COc1ccc(CNC(=O)C2CCCN(S(=O)(=O)N3CCC(C)CC3)C2)c(OC)c1 (stereo not drawn)	-14.4%
CCN(CC)C(=O)c1sc(N2C(=O)Nc3ccccc3N2O)c(C(=O)OC)c1C	-7.07%
Cc1ccc(N2C(=O)CC(Sc3ncccc3C(=O)O)C2=O)cc1 (stereo not drawn)	-7.58%
NC1=NC2(CCCCC2)N=C(Nc2ccc(F)cc2F)N1	19%
CCCCOc1ccc(N2C(N)=NC(N)=NC23CCCCC3)cc1	4.38%
CCOc1ccc(NC2=NC(C)(C)N=C(N)N2)cc1	5.96%
Cc1ccc(NC2=NC3(CCCC3)N=C(N)N2)c(C)c1	13.7%
Cc1ccc(-c2[nH]ncc2/C=N/n2c(COc3ccccc3)nc3ccccc3c2=O)cc1	-8.67%
Cc1nc2ccccc2c(=O)n1/N=C/c1ccccc1O	1.57%
Cc1nc2ccccc2c(=O)n1/N=C/c1cc(Br)cc(Br)c1O	9.81%
Cc1nc2ccccc2c(=O)n1/N=C/c1cn[nH]c1-c1ccccc1	-0.17%
COc1ccc(NC(=O)C2CCCN2C(=O)NCc2ccccc2)cc1 (stereo not drawn)	-5.86%
CSc1cccc(N2CC(C(=O)N(CC(C)C)c3c(N)n(Cc4ccccc4)c(=O)[nH]c3=O)CC2=O)c1 (stereo not drawn)	-3.17%
CCOc1ccc(C(=O)Nc2nnc(C(C)C)s2)cc1OCC	-1.68%
COCCN1CCN(C(=O)C2CCC(=O)N(CCc3ccc(Cl)cc3)C2)CC1 (stereo not drawn)	-4.1%
O=C(O)c1cccc(Nc2ccnc(Nc3cccc(C(=O)O)c3)n2)c1	2.42%
c1ccc(Nc2cccc(Nc3ccccc3)n2)cc1	6.98%
Nc1ncnc(Nc2ccc(F)cc2)n1	-3.3%
COc1ccc(Nc2ccnc(Nc3ccc(OC)cc3)n2)cc1	-1.84%
Cc1c(C(=O)O)oc2ccc(S(=O)(=O)N3CCCCC3C(=O)O)cc12 (stereo not drawn)	-3.93%
C/C=C/c1ccc(OCC(O)CN2CCCCC2CC)c(OC)c1 (stereo not drawn)	8.19%
S=C1NC2(CCCCC2)NC12CCCCC2	-9.21%
